Test results taken from PubChem BioAssay AID743158 (Broad Institute, 2013).
Entries with a potency or affinity are not part of this list. Calls of active or inactive are those of the source.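 How the source made its calls: active means cell killing with a fitted half-maximal concentration at most twice the top valid dose tried; inconclusive means flat fit between -70 and -30 percent, or an invalid fit; inactive means the rest.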

experiment: viability loss in A549 lung cancer cells – cell-based, CellTiter-Glo luminescence, dry powder, set 5, cytotoxicity control, dose response (AID 743158); details: CellTiter-Glo ATP luminescence, 72 h; series mostly up to 26 µM

SMILES	outcome
CCOC(=O)c1c(-c2ccc(F)cc2)csc1NC(=O)CN1CCN(CC)CC1	inactive
Cc1cccc(OCCn2c(=S)[nH]c3cc(C(F)(F)F)ccc32)c1	inactive
Cc1ccc(OCCn2c(C)nc3ccccc32)cc1	inactive
Cc1ccc(OCCn2c(SCCO)nc3ccccc32)c(C(C)C)c1	inactive
Cc1ccccc1OCCn1c(=S)[nH]c2ccccc21	inactive
S=c1[nH]c2ccccc2n1CCOc1ccc(Cl)cc1	inactive
CCOC(=O)c1c(NC(=O)CNCCN(C)C)sc(C)c1-c1ccccc1	inactive
Cc1ccc(C(C)C)c(OCCn2c(=S)[nH]c3ccccc32)c1	inactive
COC(=O)C1=C(C)N(Cc2ccc(F)cc2)C(=S)NC1c1cccc(F)c1 (stereo not given)	inactive
CCOC(=O)c1c(NC(=O)CN2CCN(C)CC2)sc(C)c1-c1ccc(C)cc1	inactive
Fc1ccccc1OCCn1c(=S)[nH]c2ccccc21	inactive
COC(=O)C1=C(C)N(Cc2ccccc2)C(=S)NC1c1ccc(Br)cc1 (stereo not given)	inactive
S=c1[nH]c2ccccc2n1CCOc1ccccc1	inactive
Cc1ccc(OCCn2cnc3ccccc32)cc1	inactive
CCOC(=O)c1c(-c2ccc(F)cc2)csc1NC(=O)CN1CCN(C)CC1	inactive
CCOC(=O)c1c(-c2ccc(OC)cc2)csc1NC(=O)CN(C)CC(=O)N(C)C	inactive
O=c1[nH]c2ccccc2n1CCOc1ccccc1	inactive
CCOc1ccc(OCCn2c(=S)[nH]c3ccccc32)cc1	inactive
Fc1cccc2c1[nH]c(=S)n2CCOc1ccccc1	inactive
COC(=O)C1=C(C)N(Cc2ccc(Br)cc2)C(=S)NC1c1ccc(OC)cc1 (stereo not given)	inactive
